Measurements published in PubChem BioAssay AID1117359 (Southern Research Institute, 2015).
Out of some 1,500 compounds screened, about 460 (31%) were called active.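 Rule for the calls: active = viability at or below 80% at any tested concentration, marking the compound as toxic; inactive = the rest.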 Only a sample is shown. Potency and affinity values are given separately.

assay: viability loss in THP-1 monocytes – THP-1 cells, cytotoxicity control for Vif-APOBEC3G degradation inhibitor project, dose response (AID 1117359); conditions: THP-1 viability, CellTiter-Glo luminescence, 72 h; series mostly up to 40 µM; viability: at the top concentration

Structure (SMILES)	viability	outcome
COc1ccc(CC(=O)Oc2ccc(F)c(F)c2)cc1S(=O)(=O)N1CCOCC1	95.9% (inactive)	
O=C(NCc1ccc(F)cc1)C1CCC(CNc2c(N3CCCCC3)c(=O)c2=O)CC1 (stereo not given)	94.3% (inactive)	
Cc1ccc(C)c(OCCC(=O)Nc2ccccc2C(=O)NC2CC2)c1	90% (inactive)	
CCC(CC)NC(=O)Nc1ccc(F)cc1F	94.3% (inactive)	
CS(=O)(=O)N(C(=O)NC(=O)NC1CCS(=O)(=O)C1)C1CCCCC1 (stereo not given)	83.4% (inactive)	
O=C(CNS(=O)(=O)c1ccc2ccccc2c1)Nc1ccc(F)c(F)c1F	103% (inactive)	
CC(C)(C)NC(=O)CSc1nnc(-c2ccccn2)n1Cc1ccccc1	98.6% (inactive)	
COc1ccc(NC(=O)c2ccc(S(=O)(=O)N3CCOCC3)o2)cc1	115% (inactive)	
COc1ccc(OC)c(NC(=O)COC(=O)c2ccc(OC)c(S(=O)(=O)N3CCOCC3)c2)c1	113% (inactive)	
CC(=O)Nc1ccc2c(c1)Cc1cc(N3C(=O)C=CC3=O)ccc1-2	88.1% (inactive)	
NC(=O)C1CCCN(CC(=O)Nc2ccccc2C(=O)NC2CC2)C1 (stereo not given)	108% (inactive)	
CC(=O)OCCCNc1cc(Sc2nc3ccccc3s2)c2nonc2c1[N+](=O)[O-]	102% (inactive)	
COC(=O)Cc1cc(=O)n(-c2nc3ccccc3[nH]2)[nH]1	93.6% (inactive)	
CCCC(NCC(=O)Nc1ccccc1C(=O)NC1CC1)c1ccccc1 (stereo not given)	83.8% (inactive)	
Cc1ccc(-n2nc(C)c3c(C)c(CCC(=O)O)c(C)nc32)cc1	95.3% (inactive)	
CCN(CC)CCCNC(=O)CSc1nc(-c2cccs2)cc(C(F)(F)F)n1	93.7% (inactive)	
COCCn1c(N)c(N(Cc2ccccc2)C(=O)C2CCCCC2)c(=O)[nH]c1=O	95.3% (inactive)	
O=C(O)c1ccc(NS(=O)(=O)c2cccc(C(=O)Nc3ccc([N+](=O)[O-])cc3)c2)cc1	109% (inactive)	
O=C(CSCc1ccc(Br)cc1)NC1CC1	89.4% (inactive)	
CC(c1ccccc1)N(C)CC(=O)NC(=O)NCCC1=CCCCC1 (stereo not given)	82% (inactive)	
COC(=O)c1ccc(NC(=O)COc2cccc(-n3cnnn3)c2)cc1	94.6% (inactive)	
CCOC(=O)c1csc(N)c1-c1ccc([N+](=O)[O-])cc1	84.2% (inactive)	

Structure (SMILES)	viability	outcome
CCOC(=O)C/C(C)=N\Nc1ccc([N+](=O)[O-])cc1[N+](=O)[O-]	105% (inactive)	
CCOc1ccccc1NC(=O)CCS(=O)(=O)c1ccc(Br)cc1	91.6% (inactive)	
CC(=O)N1CCN(c2nc(-c3ccco3)c3c(c2C#N)CC(C)(C)SC3)CC1	91.1% (inactive)	
CC1CCCN(Cc2c(O)ccc3c2O/C(=C\c2ccco2)C3=O)C1 (stereo not given)	88.4% (inactive)	
COc1cccc(-c2nc(-c3cccs3)no2)c1	84% (inactive)	
COc1ccc(C(C)=O)cc1CN1C(=O)NC2(CCCC2)C1=O	113% (inactive)	
O=C(O)C1Nc2c(Cl)cc(Cl)cc2C2C=CCC12 (stereo not given)	98.9% (inactive)	
Cc1ncc(CO)c(/C=N/NC(=O)c2cc(O)c(O)c(O)c2)c1O	91.7% (inactive)	
COc1ccc(C(=O)N/N=C/c2cccnc2)cc1	91.2% (inactive)	
CCOC(=O)c1nn(-c2ccc(Cl)cc2Cl)c(=N)c(C#N)c1C	91.6% (inactive)	
CSc1ncccc1C(=O)NCc1nnc2ccccn12	85.7% (inactive)	
COC(=O)C1=C(C)NC(=O)NC1c1ccc2c(c1)OCO2 (stereo not given)	86.2% (inactive)	
Cc1cc(C)n2nc(SC(C)C(=O)N3CCCC3)nc2n1 (stereo not given)	89.7% (inactive)	
O=C(COC(=O)c1ccccc1Br)Nc1nnc(-c2ccccc2)o1	101% (inactive)	
O=C(Nc1ccc(F)cc1F)c1noc2c1CCC2	95.5% (inactive)	
CCOc1cccc(=O)c2c(C)n(C)c(C)c12	86.7% (inactive)	
CCOC(=O)Cn1nc(-c2ccccc2)c2cnc3ccc(C)cc3c21	104% (inactive)	
COc1ccc(/C=C/C(=O)NC(=S)Nc2ccccn2)cc1	99.5% (inactive)	
C[C@@H]1CCCCO[C@H](CN(C)C(=O)c2ccccc2)[C@@H](C)CN([C@H](C)CO)C(=O)c2cc(NC(=O)NC3CCCCC3)ccc2O1	81.3% (inactive)	
COc1cccc(/C=N/n2c(-c3cc(C)[nH]n3)n[nH]c2=S)c1	95% (inactive)	
CS(=O)(=O)N1CCCCC1CCN1CCCCC1 (stereo not given)	96.8% (inactive)	
CCOC(=O)c1cccc2c(=O)c(C(=O)c3ccc(Cl)cc3)c(C(=O)OC)[nH]c12	97.6% (inactive)	

Structure (SMILES)	viability	outcome
CCOC(=O)COn1c(=O)c(-c2ccc(Cl)cc2)[n+]([O-])c2ccccc21	112% (inactive)	
CNC(=O)C(=O)N/N=C/c1cccnc1	81.3% (inactive)	
COc1cccc(CN2CCSCC2)c1	91.3% (inactive)	
CCNC(=S)Nc1cccc(S(=O)(=O)NC2=NCCC2)c1	101% (inactive)	
CC(=O)NCCn1c(SCC(=O)Nc2ccc(C)cc2)nc2ccccc2c1=O	89.7% (inactive)	
CCC(NC(=O)Nc1ccc(O)cc1)(C(F)(F)F)C(F)(F)F	96% (inactive)	
CC(=O)N1CCN(c2ccc(NCc3ccc(F)cc3)cc2)CC1	95.9% (inactive)	
O=C1/C(=C/c2ccco2)SC(=S)N1c1cccnc1	100% (inactive)	
O=S(=O)(O)c1cc(O)c2c(O)c(N=Nc3cc(Cl)ccc3O)c(S(=O)(=O)O)cc2c1	87.5% (inactive)	
Cc1ccccc1OCCC(=O)Nc1ccccc1C(=O)NC1CC1	84.7% (inactive)	
CC(=O)Nc1ccc(OCC(=O)N2CCc3ccccc3C2)cc1	112% (inactive)	
O=C(Nc1nnc(SCc2c(Cl)cccc2Cl)s1)c1cccc([N+](=O)[O-])c1	97.1% (inactive)	
O=C(OCC(=O)N1CCN(C(=O)c2ccco2)CC1)c1cc(-c2ccco2)nc2ccccc12	86.7% (inactive)	
Cc1ccc(N2CC(NC(=O)N3CCN(C(=O)c4ccco4)CC3)CC2=O)cc1 (stereo not given)	85.7% (inactive)	
COc1cccc(CN2CCNC(=O)C2CC(=O)NCCn2nc(C)cc2C)c1OC (stereo not given)	93.5% (inactive)	
Cc1ccccc1C(=O)NCC(=O)OC(C)C(=O)NC(C)CCc1ccccc1 (stereo not given)	106% (inactive)	
O=C(Nc1nc(-c2ccco2)c(-c2ccco2)s1)C1CCC1	99.6% (inactive)	
c1ccc(CSc2nnc(-c3ccco3)c(-c3ccco3)n2)cc1	83.8% (inactive)	
CC(C)C[C@H](NC(=O)c1nc[nH]c1C(=O)N1CCN(c2ccccc2)CC1)C(=O)OC(C)(C)C	85.4% (inactive)	
O=C(c1ccc2c(c1)[nH]c(=S)n1c3ccccc3nc21)N1CCN(c2cccc(Cl)c2)CC1	83.2% (inactive)	
COc1ccccc1N1CCN(C(=O)C(F)F)CC1	90% (inactive)	
Cc1cccc(N2CCN(CC(O)COc3ccc(Cl)cc3)CC2)c1 (stereo not given)	96.6% (inactive)	

Structure (SMILES)	viability	outcome
COc1cccc(=O)c2c(C)n(-c3ccc(C(=O)O)cc3)c(C)c12	105% (inactive)	
COc1cc(C(=O)Nc2ccc(N3CCCS3(=O)=O)cc2)c([N+](=O)[O-])cc1OC	95.8% (inactive)	
CC(C)Cc1cc(C(=O)Nc2cccc(O)c2)no1	85.4% (inactive)	
COc1ccc(S(=O)(=O)N2CCOC2CNC(=O)C(=O)NCc2ccccn2)cc1 (stereo not given)	80.3% (inactive)	
Cc1csc(=O)n1CC(=O)OCC(=O)c1ccc(Br)cc1	110% (inactive)	
O=C(O)/C=C/C(=O)NNc1ncnc2ccccc12	93.2% (inactive)	
C=CCn1c(SCC(=O)c2c(N)n(C)c(=O)n(C)c2=O)nnc1-c1ccccc1F	80.2% (inactive)	
COc1ccc2c(=O)c3c(=O)n(-c4ccc(C)cc4)c(-c4ccccc4)nc3oc2c1	105% (inactive)	
COc1ccc(CNc2nc3ccccc3n2C)c(O)c1	81.6% (inactive)	
O=[N+]([O-])c1ccc(N/N=C/c2ccc(O)c(O)c2O)c(S(=O)(=O)N2CCOCC2)c1	88.3% (inactive)	
Cc1nnc(SCC(=O)N2CCN(c3ccccc3)CC2)n1C1CC1	111% (inactive)	
CCOC(CCNC(=O)c1cn(C)c(=O)c2c1c1ccccc1n2C)OCC	87.9% (inactive)	
Oc1ccc(/C=C/c2cnccn2)cc1	103% (inactive)	
O=CN/C=C/c1cc(O)ccc1O	93.7% (inactive)	
CC1CN(C(=O)COC(=O)Cc2ccc(Cl)cc2)CC(C)O1 (stereo not given)	95.3% (inactive)	
CCN(CC(=O)Nc1c(F)cccc1F)C(=O)CSC(=S)N1CCCC1	106% (inactive)	
O=c1[nH]c2ccccc2c(O)c1-[n+]1ccccc1	105% (inactive)	
CCc1ccc2c(CN3CCC(C(=O)OC)CC3)cc(=O)oc2c1	101% (inactive)	
Cc1ccc(CNC(=O)COc2ccc3c(c2)CCC3)cc1	106% (inactive)	
CCn1c(SCC(=O)OC)nc2sc3c(c2c1=O)CCC3	91.2% (inactive)	
Cc1cc(SCC(=O)NCCCN2CCCC2=O)nc2ccccc12	108% (inactive)	
Cc1cc2c(c(=O)o1)C(c1ccc([N+](=O)[O-])o1)C(C#N)=C(N)O2 (stereo not given)	106% (inactive)	

Structure (SMILES)	viability	outcome
CC1CN(S(=O)(=O)c2cc(C(=O)NCc3ccncc3)ccc2Cl)CC(C)O1 (stereo not given)	103% (inactive)	
CCN(CC(=O)Nc1ccc(NC(C)=O)cc1)C(=O)C1CCCC1	121% (inactive)	
CN(C)c1ccc(NC(=O)Nc2cccc(Cl)c2)cc1	84.4% (inactive)	
COC(=O)C1CCN(c2ccc([N+](=O)[O-])cc2)CC1	85.4% (inactive)	
C=CCc1c(C)nc2c(C(=O)O)cnn2c1C	105% (inactive)	
CC1(C)CCC(=O)c2ccccc21	87.5% (inactive)	
O=S(=O)(O)c1cc(O)c2cc(Nc3ccccc3)ccc2c1	86% (inactive)	
Cn1cc(/C=C/C(=O)N2CCCC(C(=O)c3cccc(C(F)(F)F)c3)C2)cn1 (stereo not given)	95.5% (inactive)	
CC1(C)C2CCC1(C)C(OC(=O)C[n+]1ccccc1)C2 (stereo not given)	101% (inactive)	
CN(C)c1ncc(C2=C(Cl)C(=O)C(N3CCCC3)=C(Cl)C2=O)s1	89.6% (inactive)	
O=C1C(Cl)=C(N2CCCCC2)C(=O)C(Cl)=C1c1cnc(N2CCCCC2)s1		inactive
CN1CCN(C2=C(Cl)C(=O)C(c3cnc(N4CCCCC4)s3)=C(Cl)C2=O)CC1	100% (inactive)	
CN1CCN(S(=O)(=O)Cc2ccc(Cl)cc2)CC1	90.8% (inactive)	
CCn1c(CNC(=O)Cc2ccc(OC)cc2)nnc1SCC(=O)Nc1ccc(C(=O)O)cc1	90% (inactive)	
Cc1cc(O)c(Oc2cc(C)cc(O)c2O)c(O)c1	99.7% (inactive)	
Cc1nc(NCc2ccccc2)c2cc[nH]c2n1	88.9% (inactive)	
COc1ccc2c(c1)n([O-])c1c([n+]2=O)CCC1	98.7% (inactive)	
CC(C)C(NC(N)=O)C(=O)NC1CCCCC1 (stereo not given)	86.8% (inactive)	
CN(CC(=O)Nc1cccc(F)c1)C(=O)c1cc(-c2ccco2)nc2ccccc12	96.6% (inactive)	
CCc1ccccc1NNC(=O)CCc1ccccc1	90% (inactive)	
Cn1cnnc1SCC(=O)Nc1ncc([N+](=O)[O-])s1	96.2% (inactive)	
C=C(C)C(=O)Nc1cccc(C2=NOC3(C2)C[C@@H](C(N)=O)N(C(=O)CCCCC)C3)c1 (stereo not given in full)	99.8% (inactive)	
